Sampled rows, rich in hits. Any-hit rate of the full collection: about 1.8%.
Vif-A3G inh: qHTS for Inhibitors of Vif-A3G Interactions: qHTS; hit rate 0.076% among 410,000; HeLa A3G-eYFP + Vif (tagged APOBEC3G with the HIV-1 protein that degrades it), YFP fluorescence, overnight; DNA dC->dU-editing enzyme APOBEC-3G (Homo sapiens), Q9HC16; Potency, µM (doses to about 46.1 µM), actives largely listed as inhibitors; AID 602310, 2012; further: nearly all actives have a fitted effect of over 60% in size
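Read-out is eYFP fluorescence (Ex 488/Em 500-530) from Vif-expressing HeLa A3G-eYFP cells; more signal means A3G escaped Vif-mediated degradation. Cells plated overnight, compound pinned in, incubated overnight at 37 deg C.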
TrxR1 inh: qHTS Assay for Inhibitors of Mammalian Selenoprotein Thioredoxin Reductase 1 (TrxR1): qHTS | AID 588453, 2011 | recombinant rTrxR1, NADPH fluorescence consumption, selenite substrate | hit rate 1% among 390,000 | Potency, µM (highest dose often 114 µM), usual class: inhibitors; further: nearly all actives have a fitted effect of over 65% in size
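Rat TrxR1 (90 nM in the dispensed reagent) was pre-reduced with 400 uM NADPH for 5 min at room temperature, then incubated with compound for 15 min. After 400 uM selenite was added, NADPH fluorescence (Ex 340/Em 450 nm) was followed for 8 min.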
TrxR1 substrate: qHTS Assay for Substrates of Mammalian Selenoprotein Thioredoxin Reductase 1 (TrxR1): qHTS. Thioredoxin reductase 1, cytoplasmic (Rattus norvegicus), O89049. purified TrxR1 substrate turnover, NADPH consumption readout. Potency, µM (highest dose often 114 µM). hit rate 0.01% among 390,000. AID 588456, 2011; further: nearly all actives have a fitted effect of over 50% in size
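Rat TrxR1, dispensed at 90 nM, was prereduced with 400 uM NADPH (final) for 5 min at ~22 deg C, then incubated with compound 15 min before 400 uM selenite. A first-read NADPH fluorescence drop versus no-compound background flagged substrates.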
VDR inhibitor: Inhibitors of the vitamin D receptor (VDR): qHTS; Vitamin D3 receptor (Homo sapiens), P11473; VDR-SRC2-3 peptide fluorescence polarization, 2 h; Potency, µM, usual class: inhibitors; hit rate 0.93% among 400,000
Target sequence (P11473 whole entry, looked up): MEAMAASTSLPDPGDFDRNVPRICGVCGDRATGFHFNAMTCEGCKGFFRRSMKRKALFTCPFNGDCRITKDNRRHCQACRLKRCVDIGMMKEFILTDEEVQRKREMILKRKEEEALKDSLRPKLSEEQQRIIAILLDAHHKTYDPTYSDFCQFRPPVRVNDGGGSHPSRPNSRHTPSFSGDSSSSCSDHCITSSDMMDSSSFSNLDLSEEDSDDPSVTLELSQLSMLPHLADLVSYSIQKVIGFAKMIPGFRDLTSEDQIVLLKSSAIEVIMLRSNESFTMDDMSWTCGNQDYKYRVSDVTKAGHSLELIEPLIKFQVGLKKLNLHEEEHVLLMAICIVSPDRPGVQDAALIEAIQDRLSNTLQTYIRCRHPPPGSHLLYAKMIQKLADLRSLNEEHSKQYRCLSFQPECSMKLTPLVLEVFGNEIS
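FP read-out; VDR + SRC2-3 coactivator peptide; 23 nl compound by pintool; 2 h RT incubation; reagents held at 4 deg C, protected from light.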
Vif-APOBEC3F blk: qHTS for Inhibitors of Vif-A3F Interactions: qHTS. HeLa A3F-eYFP + Vif (tagged APOBEC3F with the HIV-1 protein that degrades it), YFP fluorescence increase. Potency, µM (doses to about 46.1 µM). hit rate 0.2% among 390,000; further: nearly all actives have a fitted effect of over 65% in size
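HeLa cells stably expressing A3F-eYFP plus Vif, plated and incubated overnight at 37 deg C, then exposed to compounds overnight at 37 deg C. Blocked degradation read as raised yellow fluorescence (Ex 488/Em 500-530).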
VDR inh confirm: qHTS for Inhibitors of the vitamin D receptor (VDR): Hit Validation in Primary Screen; Potency, µM, actives largely listed as inhibitors; hit rate 89% among 840; VDR-coactivator inhibition assay, qHTS confirmation; shares compounds with VDR inhibitor
VDR FP: qHTS for Inhibitors of the vitamin D receptor (VDR): Hit Validation using a Fluorescein Assay | VDR-coactivator binding, fluorescein fluorescence polarization | AID 602200, 2012 | Potency, µM (titrated, usually from 57.1 µM), most hits filed as inhibitors | hit rate 48% among 840 | shares compounds with VDR inhibitor
VDR bla reporter: qHTS for Inhibitors of the vitamin D receptor (VDR): Hit Validation using a Beta-Lactamase Assay; hit rate 23% among 840; VDR beta-lactamase reporter cells, FRET ratio; cells co-treated with VDR agonist LG190178; shares compounds with VDR inhibitor; Potency, µM (series often up to 46.1 µM), hits mostly inhibitors; AID 602202, 2012
VDR cytotox: qHTS for Inhibitors of the vitamin D receptor (VDR): Hit Validation using a Cytotoxicity Assay; shares compounds with VDR inhibitor; cytotoxicity counter-screen, cell viability, qHTS; Potency, µM (series often up to 48.3 µM), actives largely listed as cytotoxic; hit rate 18% among 840; further: nearly all actives have a fitted effect of over 75% in size
Numbers stand for hits; n = inactive; u = inconclusive; x = no result given; ! = not confirmed by another sample; [ ] = remark or other dose. The call rests on the fitted dose curve; in most records, active means well fitted curve in the direction sought with a large enough effect; inconclusive means small, poorly fitted or top-dose-only effect, or another doubt; inactive means no such curve, though single readings can be large; an effect the other way counts as inactive or inconclusive.

SMILES	Vif-A3G inh	TrxR1 inh	TrxR1 substrate	VDR inhibitor	Vif-APOBEC3F blk	VDR inh confirm	VDR FP	VDR bla reporter	VDR cytotox
Cc1ccc(CNc2ccc([N+](=O)[O-])cc2C(N)=O)cc1	n	n	n	n	n	x	x	x	x
CC(=O)NCCCC[C@H](NC(=O)OC(C)(C)C)C(=O)Nc1ccc2c(C(F)(F)F)cc(=O)oc2c1	x	x	x	n	x	x	x	x	x
COc1ccccc1NS(=O)(=O)c1cc(N)ccc1N1CCOCC1	n	n	n	79µM	n	21	20µM	n	n
C#CCOc1ccc(/C=C2/C(=O)ON=C2C)cc1Br	n	u	n	39.8µM	n	10.6	u	u	n
Cc1ccc(-c2cc(C(=O)O)c3cc(Br)ccc3n2)o1	n	u	n	31.6µM	n	26.7	u	n	n
COc1ccccc1C1=NNC(=Nc2cccc(S(=O)(=O)N(C)C)c2)SC1	n	n	n	u	n	u	u	n	u
CCOC(=O)c1sc(NC(=O)C(C)C)c(C#N)c1C	n	n	n	28.2µM	n	3.77	u	n	n
O=C(Nc1ccc(Nc2ccccc2)cc1)c1ccc(Cl)c([N+](=O)[O-])c1	n	n	n	n	n	x	x	x	x
CCc1c(C)sc(NC(=O)c2cc(C(C)C)on2)c1C#N	n	n	n	n	n	x	x	x	x
Cc1ccc(S(=O)(=O)Nc2ccc(O)c3ccccc23)c(C)c1	n	u	n	28µM	n	11	10µM	n	u
N#CC(C#N)=NNc1ccc(S(=O)(=O)N2CCCCC2)cc1	n	32µM	n	8.9µM	n	6.7	3.2µM	n	u
CCOc1ccc(C(=O)CC(C(=O)O)N2CCN(Cc3ccccc3)CC2)cc1 (centres undefined)	n	16µM	n	50µM	n	24	28µM	n	n
COC(=O)c1ccc(Cn2cc(/C=C\[N+](=O)[O-])c3ccccc32)o1	u	u	n	25.1µM	n	21.2	u	u	u
O=C([C@@H]1CC=C[C@@H]2CCN(C3CCCCC3)C(=O)[C@@H]21)N1CCOCC1	n	n	n	x	x	x	x	x	x
O=Nc1c(O)[nH]c2ccc(F)cc12	n	n	n	n	n	x	x	x	x
N#Cc1nc(N)nc(N2CCCCC2)n1	n	n	n	n	x	x	x	x	x
COC(=O)C(NNc1ccccc1)(NC(=O)c1ccc(F)cc1)C(F)(F)F (centres undefined)	n	n	n	n	n	x	x	x	x
COc1cc(/C=C2\C(=O)ON=C2c2ccccc2)cc(Br)c1O	u	11.2µM	n	25.1µM	n	3.77	n	u	n
Cc1ccccc1OCC(=O)N(Cc1ccc(C(C)C)cc1)C1CCS(=O)(=O)C1 (centres undefined)	n	n	n	n	n	x	x	x	x
Cc1cccc(CN2CCN(CC(=O)Nc3c(C)cccc3C)S2(=O)=O)c1	n	n	n	n	n	x	x	x	x
CCCCCCCCCCCCCC[C@@H](O)[C@@H](O)[C@@H](N)CO	x	x	x	n	x	x	x	x	x
CCOC(=O)c1sc(NC(=O)CSc2nnc(Cc3ccccc3)o2)c(C#N)c1C	n	n	n	12.6µM	n	2.99	u	n	n
COc1cc([N+](=O)[O-])ccc1-c1ccc(/C=C2\C(=O)ON=C2c2ccccc2)o1	n	7.94µM	n	u	n	2.51	1.78µM	u	u
CCCC(=O)OCCNc1cc(Sc2nccn2C)c2nonc2c1[N+](=O)[O-]	u	0.562µM	n	50.1µM	n	8.44	u	16.4µM	20.6µM
Cc1cc(C)c2c(CC(=O)Nc3ccc(S(=O)(=O)N4CCCC(C)C4)cc3)coc2c1 (centres undefined)	n	n	n	n	n	x	x	x	x
SMILES	Vif-A3G inh	TrxR1 inh	TrxR1 substrate	VDR inhibitor	Vif-APOBEC3F blk	VDR inh confirm	VDR FP	VDR bla reporter	VDR cytotox
CCC(=O)OCCNc1cc(Sc2nc3ccccc3s2)c2nonc2c1[N+](=O)[O-]	n	0.282µM	n	8.91µM	n	6.7	3.16µM	16.4µM	u
CC(C)(C)c1ccc(-n2nc(C#N)c(Cl)cc2=O)cc1	u	16µM	n	u	n	7.9	8.9µM	2.6µM	u
COC(=O)C1=C(C)N(Cc2ccco2)C(=O)/C1=C\c1ccc([N+](=O)[O-])cc1	u	20µM	n	22.4µM	3.16µM	u	n	n	u
COc1cc(/C=C2\C(=O)ON=C2c2ccccc2)cc(Cl)c1O	n	15.8µM	n	44.7µM	n	5.32	n	u	n
CC1=C(C(N)=O)N2C(=O)[C@@H](NC(=O)Cc3ccccc3)C2SC1 (some centres undefined)	x	x	x	n	x	x	x	x	x
Cc1ccc(-c2nc(N3CCN(S(=O)(=O)c4ccc(F)cc4)CC3)c3ccc(Cl)cc3n2)cc1	n	n	n[0.457 µM]	n	x	x	x	x	x
CCOc1ccccc1C1NC(c2ccc3c(c2)OCO3)=CC(c2ccccc2O)N1 (centres undefined)	n	n	n[0.0914 µM]	n	x	x	x	x	x
Cc1cc2c(cc1S(=O)(=O)Nc1cccc(Cl)c1C)OCCN2C	n	n	n	n	n	x	x	x	x
COc1ccc(C#Cc2cnc(Cl)c3cncnc23)cc1OC	x	n	n	n	x	x	x	x	x
CCC(=O)N(CC)C1=C(O)c2ccccc2C(=O)C1=O	n	1.12µM	n	79.4µM	u	u	u	u	u
O=c1[nH]c(/C=C/c2ccc(Cl)cc2Cl)c([N+](=O)[O-])c(=O)[nH]1	n	u	n	17.8µM	n	4.74	u	n	n
CCCCCOC(=O)Nc1nc(=O)n(C2O[C@H](C)[C@@H](O)[C@@H]2O)cc1F (some centres undefined)	x	x	x	n	x	x	x	x	x
CCOc1cc(/C=C2/C(=O)ON=C2C)cc(Br)c1O	n	u	n	56.2µM	n	9.47	n	n	n
O=S1(=O)C=C(Sc2nnc(-c3ccccc3)o2)c2ccccc21	u	0.398µM	n	u	n	2.24	1.58µM	u	11.9µM
Cc1cc(C)nc(S/C=C/C(=O)c2ccccc2F)n1	n	2µM	n	u	n	2	1.6µM	16µM	17µM
Cn1ncc(Br)c1C(=O)NC(=S)N1CCN(c2ccccn2)CC1	n	n	n	n	u	x	x	x	x
O=c1[nH]c(/C=C/c2cccc([N+](=O)[O-])c2)c([N+](=O)[O-])c(=O)[nH]1	n	n	n	28.2µM	n	11.9	7.08µM	n	u
CCCCC1C(=O)N(c2ccccc2)N(c2ccc(O)cc2)C1=O (centres undefined)	u	7.9µM	n	11µM!	n	u	14µM	6.5µM	21µM

From PubChem
